Screens deposited in PubChem by several laboratories.
Compounds with a hit are over-represented: about 27% of the library has one in this group of screens.
CYP2C19 inhib: blocks human cytochrome P450 2C19; CYP2C19 Supersomes, luciferin-H EGE luminescence, 30 min; inhibition, % at 5 µM; 21% of 96,000 active; AID 778;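 active = CYP2C19 inhibition above a set limit at 5 µM in the primary screen, cut at about 50% in these data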
Target sequence (P33261 whole entry, looked up): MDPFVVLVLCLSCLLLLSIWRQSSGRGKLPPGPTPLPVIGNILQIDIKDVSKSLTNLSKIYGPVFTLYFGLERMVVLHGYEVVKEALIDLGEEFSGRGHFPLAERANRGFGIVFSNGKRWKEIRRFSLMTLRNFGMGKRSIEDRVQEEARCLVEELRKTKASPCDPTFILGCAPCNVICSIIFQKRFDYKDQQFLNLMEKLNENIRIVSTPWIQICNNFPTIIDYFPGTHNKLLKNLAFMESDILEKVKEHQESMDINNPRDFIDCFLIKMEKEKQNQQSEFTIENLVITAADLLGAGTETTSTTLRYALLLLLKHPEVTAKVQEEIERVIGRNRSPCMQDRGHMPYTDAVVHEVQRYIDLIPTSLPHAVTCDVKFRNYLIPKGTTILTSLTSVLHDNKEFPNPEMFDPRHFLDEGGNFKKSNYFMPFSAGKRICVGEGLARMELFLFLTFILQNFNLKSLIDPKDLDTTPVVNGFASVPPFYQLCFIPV
CYP2C9 inhib: blocks human cytochrome P450 2C9; P11712; CYP2C9 Supersomes, luciferin-H conversion, luminescence; inhibition, % at 5 µM; 20% of 96,000 active; AID 777;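 active = blocking of liver enzyme CYP2C9 beyond about 50% at 5 µM, limit read from the data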
Cav32 inh: inhibitors of human Cav3.2 T-type calcium channel | O95180 | Cav3.2-expressing cells, Fluo-4 calcium fluorescence FDSS; stronger effect = lower value | B-score at 10 µM | 4% of 100,000 active;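 active = single-dose well whose peak fluorescence ratio is a statistical outlier from its plate by either plate-standardised score or position-corrected B-score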
CYP2C19 activ: activators of human cytochrome P450 2C19. P33261. recombinant CYP2C19, luciferin-H EGE luminescence; stronger effect = higher value; 0 = fully inhibited enzyme, 1 = untreated enzyme. 96,000 tested, under 10 active. AID 1025. activation factor at 5 µM;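 active = activation factor of at least 2 at 5 µM in the primary screen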
CYP2C9 activ: CYP2C9 (human) activation | P11712 | recombinant CYP2C9, luciferin-H conversion, luminescence; stronger effect = higher value; factor 1 = untreated enzyme, 0 = blocked | 1.4% of 96,000 active | activation factor at 5 µM;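 active = activation factor of 2 or more for CYP2C9 at a 5 µM dose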
Hits are given with their value; i = inactive; nt = not tested or not shown.

SMILES	CYP2C19 inhib	CYP2C9 inhib	Cav32 inh	CYP2C19 activ	CYP2C9 activ
Oc1ccccc1N1CCN(c2ncccn2)CC1	84	86	i	i	i
O=P(COc1ccccc1)(c1ccccc1)c1ccccc1	i	71.8	i	i	i
CCc1cc(=O)oc2cc(OCC(=O)N3CCc4ccccc43)ccc12	i	i	nt	i	i
CC1(C)CC(=O)C=C(NC2CCCCCCC2)C1	nt	nt	i	nt	nt
Nc1c(C(=O)Nc2nccs2)sc2nc(-c3cccs3)cc(C(F)(F)F)c12	i	i	nt	i	i
CCCCCC(/C=N/Nc1ccc(S(=O)(=O)N2CCOCC2)cc1[N+](=O)[O-])=C\c1ccccc1	i	82.1	i	i	i
Cn1c(=O)cc(OCC(=O)NCc2ccccn2)c2ccccc21	i	i	i	i	i
COc1ccc(-c2onc(C)c2-c2ccccc2)c(O)c1	96	i	i	i	i
CC(C)n1c(SCC(=O)Nc2ccccc2N2CCOCC2)nc2c1c(=O)n(C)c(=O)n2C	nt	nt	i	nt	nt
COc1cccc2sc(N(C)c3ccccc3)nc12	78	i	i	i	i
CCN(C(=O)CCc1nc(-c2ccccc2F)no1)c1cc(OC)ccc1OC	94	94	i	i	i
COCCOc1cc(NC(=O)c2sccc2Oc2ccc([N+](=O)[O-])cc2F)c(Cl)cc1Cl	i	59	i	i	i
Clc1ccc2c(c1)C(c1cccs1)=NNC(c1cccnc1)=N2	i	68	nt	i	i
COc1ccccc1CNCc1cc(OC)c(OC)cc1OC	i	i	i	i	i
CCOC(=O)C1CCN(C(=O)CSCCSCC(=O)N2CCC(C(=O)OCC)CC2)CC1	73.1	i	i	i	i
Clc1ccccc1-c1nn2c(COc3ccccc3)nnc2s1	95	82	i	i	i
CN(C(=O)Cc1ccccc1)n1cnnc1	nt	nt	i	nt	nt
Cc1cc(-n2c(SCCC#N)nnc2-c2cccnc2)ccc1Cl	i	i	i	i	i
CCCc1cc(C(=O)Nc2cccc(C(C)=O)c2)no1	i	i	i	i	i
COC(=O)CSc1nc2c(c(=O)[nH]c(=O)n2C)n1CCC(C)C	nt	nt	i	nt	nt
CC(CCc1ccccc1)NC(=O)c1ccc(Cl)nc1 (centres undefined)	i	i	i	i	i
COc1cccc(N2CCN(C3CC(=O)N(c4ccc(C)c(Cl)c4)C3=O)CC2)c1 (centres undefined)	i	i	i	i	i
O=C(Oc1cccc([N+](=O)[O-])c1)c1cc(-c2ccccc2)nc2ccccc12	i	i	i	i	i
CN(C)S(=O)(=O)c1cccc(C(=O)OCC(=O)Nc2sccc2C(N)=O)c1	nt	nt	i	nt	nt
CCN1C(=O)c2cccc3c(S(=O)(=O)NCc4cccnc4)ccc1c23	i	i	i	i	i
SMILES	CYP2C19 inhib	CYP2C9 inhib	Cav32 inh	CYP2C19 activ	CYP2C9 activ
N#Cc1ccc(-c2ccc(F)cc2)nc1SCC(=O)Nc1sc2c(c1C#N)CCC2	i	i	i	i	i
CN(Cc1ccccc1)C(=O)Cn1c(=O)oc2cc(S(=O)(=O)N3CCCC3)ccc21	i	65	i	i	i
CCOC(=O)/C(C#N)=C/c1ccc(-c2ccsc2C(=O)OC)o1	i	i	-7.02	i	i
C=CCOC(=O)C1=C[C@H](C2CCCCC2)C[C@H](OCc2ccc(CO)cc2)O1	nt	nt	i	nt	nt
CCOC(=O)c1c(C)[nH]c(C(=O)CN2C(=O)NC(C)(c3ccc(C)cc3)C2=O)c1C (centres undefined)	83	75	i	i	i
O=S(=O)(Nc1ccc(S(=O)(=O)Nc2ccccc2)cc1)c1ccccc1	i	89	i	i	i
CSc1ccc(CNC2CC2)cc1	i	i	i	i	i
O=C(Nc1cc(Cl)ccn1)C1CCN(S(=O)(=O)c2cccs2)CC1	i	i	nt	i	i
Cc1ccc2[nH]c(=O)c(CN(CCCO)S(=O)(=O)c3c(C)ccc4nsnc34)cc2c1	i	65	i	i	i
O=C(Nc1ccc(N2CCN(C(=O)c3ccco3)CC2)c(Cl)c1)c1c(F)c(F)c(F)c(F)c1F	68	73	i	i	i
CC1C(=O)C(C)C(c2ccc3c(c2)OCO3)NC1c1ccc2c(c1)OCO2 (centres undefined)	97	72	i	i	i
COC(=O)C1=C(C)N(C)C(C)=C(C(=O)OC)C1c1ccc(Cl)cc1	i	58	i	i	i
COc1cccc(N(CC(=O)N2CCN(C)CC2)S(=O)(=O)c2ccccc2)c1	i	i	i	i	i
CC(C(=O)c1ccccc1)n1c(N2CCOCC2)nc2c1c(=O)n(C)c(=O)n2C (centres undefined)	i	i	i	i	i
CC(C)C[C@@H]1NC(=O)[C@H](CO)NC(=O)c2cc([N+](=O)[O-])cc(I)c2OCC[C@@H](C(N)=O)NC1=O	nt	nt	i	nt	nt
COc1cccc(NC(=O)C(C#N)Cc2ccncc2)c1 (centres undefined)	100	77	i	i	i
CCOc1ccc(N(CC(=O)Nc2ccccc2C)S(=O)(=O)c2c(C)noc2C)cc1	87	i	i	i	i
CC(=O)Oc1ccc(-c2cc3c(OC(C)=O)cc(OC(C)=O)cc3oc2=O)cc1	nt	nt	i	nt	nt
O=C(c1ccccc1NS(=O)(=O)c1ccc(Br)s1)N1CCOCC1	i	i	i	i	i
CC(C)Cn1c(SCC(=O)NCc2ccc(Cl)cc2)nnc1-c1cccc(S(=O)(=O)N2CCOCC2)c1	i	61	i	i	i
CC1=C(C(=O)OC2CCCCC2)C(c2ccco2)n2ncnc2N1 (centres undefined)	73	52	i	i	i
COc1ccc(C(=O)N2CCC(C(=O)NCc3ccccn3)CC2)cc1	i	i	i	i	i
N=c1c2c(-c3ccccc3)c(-c3ccccc3)n(Cc3ccccc3)c2ncn1CCO	i	i	-5.2	i	i
COc1ccc(Br)cc1/C=N/NC(=O)c1nc(-c2ccccc2)n2c1CCCCC2	60	i	i	i	i
CNC(=O)CSc1nnc(-c2ccc(S(=O)(=O)N3CCCC3)cc2)n1-c1cccc(C)c1C	i	88	i	i	i
SMILES	CYP2C19 inhib	CYP2C9 inhib	Cav32 inh	CYP2C19 activ	CYP2C9 activ
CCNC(=S)N1CCN(C(c2ccccc2)c2ccccc2)CC1	i	91	i	i	i
CCOC(=O)Oc1ccc2oc(=O)cc(C)c2c1	i	i	i	i	i
CCOC(=O)CSc1nc(C(C)(C)C)cc(C(F)(F)F)c1C#N	i	i	i	i	i
O=C(CNCC1CCCO1)N1CCCc2ccccc21 (centres undefined)	i	i	i	i	i
COc1cccc(C(=O)N/N=C2\SCC(=O)N2Cc2ccc3c(c2)OCO3)c1	i	88	i	i	i
O=C(O)Cn1c(P(=O)(O)c2ccccc2)nc2ccccc21	i	i	i	i	i
COCCOc1cc(-n2ccnc2SC)c(Cl)cc1Cl	68	i	i	i	i
CCCn1nnc(NCc2ccc(OCc3cccs3)c(OC)c2)n1	i	86	i	i	i
CCOC(=O)C1=NN(c2ccccc2)C(=O)/C1=C\c1ccc(N(C)C)cc1	i	i	i	i	i
CCOC(=O)c1c(C)[nH]c(C(=O)COC(=O)c2ccccn2)c1C	i	55.6	i	i	i
